697 NFkB inh: inhibitors of the PMA/ionomycin-induced NF-kB reporter in 697 B cells; 697 B-cell NF-kB luciferase reporter, 16 h; 330,000 compounds, 0.33% hits; inhibition, % at 4 µM; AID 435022; in the data active = inhibition above about 35%
CSC inhib: blocks cancer stem cells; AID 2717; cancer stem cell-like cells viability, luminescence; 300,000 compounds, 1.1% hits; inhibition, % at 7.5 µM; in the data active = inhibition above about 75%; tested in HMLE shEcad cells
Mdm2 MdmX PPI: disrupts the human Mdm2-MdmX interaction | SaOS-2 split-luciferase Mdm2/MdmX complementation, luminescence | inhibition, % at 8 µM | 330,000 compounds, 3% hits;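 active = inhibition of at least 50% at 8 µM in the primary screen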
Target sequence (O15151 whole entry, looked up): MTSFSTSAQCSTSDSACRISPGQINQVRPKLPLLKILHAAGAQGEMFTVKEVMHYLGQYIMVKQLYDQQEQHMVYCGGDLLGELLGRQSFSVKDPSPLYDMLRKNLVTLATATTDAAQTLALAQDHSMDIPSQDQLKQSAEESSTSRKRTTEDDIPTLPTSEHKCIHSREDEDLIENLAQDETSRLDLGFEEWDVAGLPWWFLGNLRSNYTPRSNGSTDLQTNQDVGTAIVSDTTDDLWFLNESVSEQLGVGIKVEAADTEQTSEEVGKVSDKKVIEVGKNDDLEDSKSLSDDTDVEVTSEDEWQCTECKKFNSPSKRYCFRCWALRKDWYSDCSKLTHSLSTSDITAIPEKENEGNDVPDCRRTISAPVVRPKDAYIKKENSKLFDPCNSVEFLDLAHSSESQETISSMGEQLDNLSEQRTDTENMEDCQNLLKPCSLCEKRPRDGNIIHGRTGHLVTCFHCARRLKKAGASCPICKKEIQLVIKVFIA
Target sequence (Q00987 whole entry, looked up): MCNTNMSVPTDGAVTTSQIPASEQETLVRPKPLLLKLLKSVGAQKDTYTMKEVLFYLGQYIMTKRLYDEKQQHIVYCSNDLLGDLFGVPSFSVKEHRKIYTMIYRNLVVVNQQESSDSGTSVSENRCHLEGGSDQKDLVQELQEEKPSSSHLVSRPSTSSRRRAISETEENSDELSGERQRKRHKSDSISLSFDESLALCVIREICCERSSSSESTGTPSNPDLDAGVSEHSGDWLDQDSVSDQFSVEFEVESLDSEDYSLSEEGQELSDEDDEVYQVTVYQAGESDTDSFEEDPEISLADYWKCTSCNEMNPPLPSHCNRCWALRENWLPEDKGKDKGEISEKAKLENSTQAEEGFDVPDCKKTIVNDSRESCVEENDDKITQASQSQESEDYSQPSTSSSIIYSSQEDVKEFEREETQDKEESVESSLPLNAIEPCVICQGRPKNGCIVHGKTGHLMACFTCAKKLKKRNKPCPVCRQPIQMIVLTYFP
Gli-Sufu block: blocks Gli-Sufu signaling in a luciferase reporter | AID 588413 | 340,000 compounds, 0.74% hits | inhibition, % at 5 µM | Sufu-KO-LIGHT fibroblasts, Gli luciferase reporter luminescence;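 active = inhibition above about 55%, limit read from the data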
Jurkat NFkB inh: lowers PMA/ionomycin-induced NF-kB signal in Jurkat cells; PMA/ionomycin-induced NF-kB luciferase reporter, luminescence; inhibition, % at 4 µM; 330,000 compounds, 0.53% hits; in the data active = inhibition above about 50%
aSyn 5UTR inh: MLPCN primary screen, SNCA 5' untranslated region; alpha-synuclein 5'UTR reporter, inhibitor activity; inhibition, % (tested at 7.5 µM); 300,000 compounds, 0.82% hits; AID 1813; in the data active = inhibition above about 60%;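 note: H4 neuroglioblastoma cells stably carrying SNCA 5'UTR luciferase fusion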
Gli antag conf: confirmation of Gli-SUFU pathway antagonists; AID 602428; shares compounds with Gli-Sufu block; Sufu-KO-LIGHT cells, Gli luciferase reporter, luminescence; 2,500 compounds, 40% hits; inhibition, % at 5 µM;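 active = mean inhibition at 5 µM reaching about 45%, limit read from the data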
Gli cytotox: cytotoxic in Gli-SUFU antagonist counter-screen; cytotoxicity, % at 5 µM; AID 651994; 2,500 compounds, 32% hits; Sufu-KO-LIGHT cells cytotoxicity, ATP luminescence; shares compounds with Gli-Sufu block;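 active = mean cytotoxicity at 5 µM above about 25%, limit read from the data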;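 note: cells exposed to compound overnight for roughly 16 to 18 hours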
Wnt3a cs: counter-screen for Gli-SUFU antagonists: Wnt3a reporter inhibition; shares compounds with Gli-Sufu block; Wnt-LIGHT cells, Wnt3a-driven luciferase reporter, luminescence; inhibition, % at 6.25 µM; 2,500 compounds, 20% hits; AID 651995;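 active = mean inhibition above about 25%, limit read from the data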
Numbers stand for hits; . = inactive; ? = inconclusive; / = no result given. A selection: hits, their analogues and other compounds. The true share with any hit is near 4.5%.

SMILES	697 NFkB inh	CSC inhib	Mdm2 MdmX PPI	Gli-Sufu block	Jurkat NFkB inh	aSyn 5UTR inh	Gli antag conf	Gli cytotox	Wnt3a cs
COc1cc(C(C)=O)ccc1OCC(O)CN1CCN(c2ccc(C)c(C)c2)CC1 (centres undefined)	.	.	.	.	.	.	/	/	/
CSc1cccc(NS(=O)(=O)c2ccc3c(c2)CCN3C(C)=O)c1	.	.	.	71	.	.	60	30	27
Cc1cc(N/N=C/c2ccc(F)cc2)nc(NCc2ccccc2)n1	.	.	.	.	.	.	/	/	/
NCCNC(=O)c1c(O)c2cccc3c2n(c1=O)CCC3	.	/	.	.	.	.	/	/	/
CN(C)S(=O)(=O)c1ccc2oc(SCC(N)=O)nc2c1	.	.	.	67.3	.	.	.	.	.
Cc1ccc(CSCCNC(=O)c2ccc(C)cc2)cc1	.	.	.	.	.	.	/	/	/
CC1Cc2ccccc2N1C(=O)COC(=O)/C=C/c1ccc(F)cc1 (centres undefined)	.	/	.	.	.	/	/	/	/
Cc1ccc(NC(=O)c2cccc(S(=O)(=O)N3CCc4ccccc4C3)c2)nc1	.	.	.	.	.	.	/	/	/
COc1ccc(/C=C/C(=O)c2ccccc2)cc1Cn1nnc2ccccc21	.	?	.	.	.	.	/	/	/
Cc1cc(NC(=O)C2=C(O)c3ccccc3S(=O)(=O)N2C)no1	.	.	.	62.3	.	.	.	28.3	.
Cn1c(CNC(=O)c2ccco2)nnc1SCC(=O)Nc1ccc(Cl)cc1	.	.	.	97	.	.	.	.	.
Cc1ccc(CNC(=O)c2cc(C)nn2-c2ccccc2)cc1	.	.	.	.	.	.	/	/	/
COc1ccc(S(=O)(=O)NCc2cccnc2)cc1Br	.	.	.	59	.	.	.	.	.
O=C(CN1C(=O)C2CC=CCC2C1=O)NCC1COc2ccccc2O1 (centres undefined)	.	.	.	.	.	.	/	/	/
O=C(CN1CCN(S(=O)(=O)N2CCCCC2)CC1)Nc1ccc(Cl)c(Cl)c1	.	.	.	.	.	.	/	/	/
COc1ccc(N2CC(C(=O)NCc3nnnn3-c3ccc(C)c(C)c3)CC2=O)cc1 (centres undefined)	.	.	.	.	.	.	.	.	.
COc1ccc(CN(C2CCCCC2C)S(=O)(=O)c2ccc(S(=O)(=O)N(C)C)cc2)cc1OC (centres undefined)	.	.	.	.	.	.	/	/	/
CCCCOC(=O)Nc1cccc(Cl)c1C	.	.	.	.	.	.	/	/	/
O=C(N/N=C\c1cc(Cl)ccc1O)c1ccc(S(=O)(=O)N2CCCCC2)cc1	.	.	.	73	.	113	78	37	61
C=CC[C@@H](CC(=O)N[C@@H](CO)Cc1ccccc1)C(=O)NC[C@H](OC(=O)[C@@H](CC=C)Cc1ccc(F)cc1)c1ccccc1	.	/	.	.	.	/	/	/	/
CCOC(=O)C1(CCOc2ccccc2)CCN(Cc2cccc(F)c2)CC1	.	.	.	59.7	.	.	.	25.8	.
CN1CCN(c2ccccc2/C=N/NC(=O)c2cccnc2)CC1	.	.	.	66.0	.	.	.	.	.
O=C(NNc1ccccc1[N+](=O)[O-])Nc1ccccc1	.	.	.	.	.	.	/	/	/
CCOC(=O)c1c(NC(=O)COc2cccc3c2CCN(Cc2ccc(F)cc2)C3=O)sc2c1CCC2	.	.	.	/	.	.	/	/	/
CCCCn1c(CN(C)Cc2ccccc2)nc2c1c(=O)n(C)c(=O)n2C	.	.	.	60	.	.	52	.	.
O=C(Cc1ccccc1)NN1C(=O)/C(=C/c2ccccc2C(=O)O)SC1=S	.	.	.	.	.	.	/	/	/
COC(=O)c1ccc(CNC(=O)Cn2cnc3c(OCc4ccccc4)ncnc32)cc1	.	/	.	.	.	/	/	/	/
COc1ccccc1NC(=O)Cn1c(CCC(=O)O)ccc1-c1ccc(C)cc1	.	.	.	.	.	.	/	/	/
CCOC(=O)c1cnc2c(ccc3ccccc32)c1NCCO	.	.	.	.	.	.	/	/	/
CC(C)COc1ccc(C/C(N)=N/n2cnnc2)cc1	.	.	.	62.2	.	.	46.4	.	26.3
